Measured values as given in PubChem BioAssay (NCI).
About 83,000 compounds went through this panel and 20% of them were active in at least one assay; those are over-represented in the sample as a whole.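 In brief: 96-well plates, 48 h treatment, single concentration, percent growth endpoint.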 Unmarked numbers belong to inactive results. The source made the active and inactive calls. How the source made its calls: active means growth percent below 10; inactive means the rest.

Experiments:
Assay in all cases: NCI-60 one-dose screen, 48 h (100 = growth as untreated, 0 = no growth, -100 = all killed)
Settings in all cases: 10 µM unless noted
[1] = system: SR leukemia
[2] = system: RPMI-8226 leukemia
[3] = system: OVCAR-8 ovarian
[4] = system: OVCAR-5 ovarian
[5] = system: OVCAR-4 ovarian
[6] = system: SK-OV-3 ovarian
[7] = system: IGROV1 ovarian
[8] = system: OVCAR-3 ovarian
[9] = system: HS 578T breast
[10] = system: NCI/ADR-RES ovarian
[11] = system: T-47D breast
[12] = system: BT-549 breast
[13] = system: SW-620 colon
[14] = system: MCF7 breast
[15] = system: HCT-116 colon
[16] = system: HCC-2998 colon
[17] = system: KM12 colon
[18] = system: MDA-MB-435 melanoma

Row | SMILES | growth [1] | growth [2] | growth [3] | growth [4] | growth [5] | growth [6] | growth [7] | growth [8] | growth [9] | growth [10] | growth [11] | growth [12] | growth [13] | growth [14] | growth [15] | growth [16] | growth [17] | growth [18]
1 | CCCCCCCCCCCCCCCCCCOc1ccc(CC(=O)OCC[N+]2(C)CCCC2)cc1 | 101% | 97.6% | 99.7% | 97.9% | 87.3% | 108% | 94.1% | 109% | 95% | 106% | 95.5% | 123% | 95% | 90.9% | 92% | 104% | 101% | 
2 | COc1cc(/C=C/C(=O)c2c(C)nc3ccccc3c2C)ccc1OCCCN1CCN(C(=O)c2ccco2)CC1 | 64.8% | 31.4% | 73.5% | 95.5% | 25.2% | 107% | 76.6% | 97.9% | 82.1% | 55.6% | 67.7% | 86.3% | 68.3% | 75.4% | 76.6% | 46.5% | 98% | 
3 | CCOC(=O)c1c2c(n3ccc(NC(=O)OC(C)(C)C)cc13)C(=O)c1ncccc1C2=O | 7.58% (active) | -6.66% (active) | -11.4% (active) | -5.26% (active) | 11.9% | -32.9% (active) | -4.89% (active) | -33.6% (active) | -25.3% (active) | -35.9% (active) | 5.16% (active) | -36.7% (active) | -74.9% (active) | -72.2% (active) | -65.8% (active) |  | -46.4% (active) | -62.2% (active)
4 | CN(C)c1ccc(-c2cc(-c3ccc(Nc4nc(Nc5ccc(Cl)cc5)nc(Nc5ccc(Cl)cc5)n4)cc3)no2)cc1 | -39.3% (active) | -58.6% (active) | 49.7% | 54.6% | 41.6% | 80.1% | 22.4% | 29.8% | 13.6% | 41.1% | -4.43% (active) |  | 53.6% | 13.4% | 31.3% | -5.58% (active) | 28.5% | 9.44% (active)
5 | COc1cc2ncn3c(=O)c4c5c(sc4nc3c2cc1OC)CCCC5 | 134% | 105% | 107% | 98.8% | 92.7% | 97.5% | 98.8% | 100% | 94.7% | 96% | 100% |  | 90.1% | 91.4% | 95.5% |  | 97.4% | 92.5%
6 | Cc1c(C)c2c(c(C)c1OCC(=O)O)CC[C@@](C)(CCC[C@@H](C)CCC[C@@H](C)CCCC(C)C)O2 | 0.521% [50 µM] (active) | -39.4% [50 µM] (active) | -9.97% [50 µM] (active) | 25.5% [50 µM] | 45.9% [50 µM] | 53.3% [50 µM] | 1.82% [50 µM] (active) | -67.3% [50 µM] (active) | 23% [50 µM] | -28.2% [50 µM] (active) | 23.6% [50 µM] |  | -41.8% [50 µM] (active) | 15.6% [50 µM] | -66.1% [50 µM] (active) | -3.58% [50 µM] (active) | -73.8% [50 µM] (active) | 15% [50 µM]
7 | Cc1cc(NCc2cc(Nc3ccnc4cc(Cl)ccc34)ccc2F)nc(N2CCSCC2)n1 | -11.7% (active) | -9.52% (active) | 19.2% | 78.7% | 14.4% | 10.3% | 40.6% | -32.6% (active) | -1.47% (active) | 15.7% |  | 46.6% | -14.1% (active) | 0.0561% (active) | -29.1% (active) | 3.4% (active) | 14.9% | -70.4% (active)
8 | COc1cccc(-c2nn(-c3ccccc3)cc2-c2ccnc(NCCNC(=O)Nc3ccc(Cl)c(Cl)c3)c2)c1 | -26.4% (active) | 11.9% | 7.05% (active) | 41.7% | 36.4% | 9.85% (active) | 44% | -6.87% (active) | -22.1% (active) | -22.2% (active) | 12.6% | -4.67% (active) | 18.3% | 6.67% (active) | 0.717% (active) | -37.1% (active) | -33.8% (active) | 
9 | O=C1OC(c2nc3ccccc3s2)=C/C1=C\c1ccc(O)cc1 | 100% | 114% | 106% | 85.5% | 100% | 103% | 95.1% | 110% | 89.6% | 106% | 95.7% | 111% | 94.4% | 100% | 99.8% |  | 95% | 102%
